Measurements: the supplement of paper PMC10811239

What was measured:
Test in all cases: bioluminescence (viable cell) signal fold change after vs before treatment, normalised to DMSO (ratio); higher = more tumour cell growth / less inhibition
Conditions in all cases: 10 µM; treatment time 6 days
[1] = test system: LEGO organoid PT (PTEN-/-; TP53-/-)
Method: (§1)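 Luc2-labelled iPSC-derived glioblastoma-like organoids (LEGOs, genotypes PT = PTEN-/-;TP53-/-, PTCC = plus CDKN2A/B-/-, PTN = plus NF1-/-) were treated with 10 uM drug for 6 days (applied every other day) at 37 C. Bioluminescence imaging was done before treatment and 2 days after the last dose. BLI signals were normalised to the DMSO control on the same day and then to the pre-treatment signal (N=3).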

[2] = test system: LEGO organoid PTCC (PTEN-/-; TP53-/-; CDKN2A-/-; CDKN2B-/-)
Method: as §1

[3] = test system: LEGO organoid PTN (PTEN-/-; TP53-/-; NF1-/-)
Method: as §1

Compound	bioluminescence [1]	bioluminescence [2]	bioluminescence [3]
CC(C)Cc1ccc(C(C)C(=O)O)cc1 (stereo unspecified) [Ibuprofen]	1.56	0.624	1.57
CN[C@H](CC(C)C)C(=O)N[C@H]1C(=O)N[C@@H](CC(N)=O)C(=O)N[C@H]2C(=O)N[C@H]3C(=O)N[C@H](C(=O)N[C@H](C(=O)O)c4cc(O)cc(O)c4-c4cc3ccc4O)[C@H](O)c3ccc(c(Cl)c3)Oc3cc2cc(c3O[C@@H]2O[C@H](CO)[C@@H](O)[C@H](O)[C@H]2O[C@H]2C[C@](C)(N)[C@H](O)[C@H](C)O2)Oc2ccc(cc2Cl)[C@H]1O [Vancomycin]	1.48	0.957	0.868
CN=C(NC#N)NCCSCc1nc[nH]c1C [Cimetidine]	1.14	2.25	1.65
Cl.NCC(=O)CCC(=O)O [5-Aminolevulinic acid hydrochloride]	1.09	2.27	1.19
CCCC(CCC)C(=O)O [Valproic Acid]	1.01	0.784	0.834
COc1cc2ncnc(Nc3ccc(F)c(Cl)c3)c2cc1NC(=O)/C=C/CN1CCCCC1 [Dacomitinib]	0.37	0.0502	0
COc1cc(Nc2ncc(F)c(Nc3ccc4c(n3)N(COP(=O)(O)O)C(=O)C(C)(C)O4)n2)cc(OC)c1OC [Fostamatinib]	0.0894	0.182	0.0646
CCc1c2c(nc3ccc(OC(=O)N4CCC(N5CCCCC5)CC4)cc13)-c1cc3c(c(=O)n1C2)COC(=O)[C@]3(O)CC.Cl.O.O.O [Irinotecan hydrochloride trihydrate]	0.98	0.793	1.15
CO[C@@H]1[C@H](N(C)C(=O)c2ccccc2)C[C@H]2O[C@]1(C)n1c3ccccc3c3c4c(c5c6ccccc6n2c5c31)C(=O)NC4 [Midostaurin]	0.527	1.65	0.647
C[C@@H]1CCN(C(=O)CC#N)C[C@@H]1N(C)c1ncnc2[nH]ccc12 [Tofacitinib]	1.24	1.34	1.19
Cl.CNCC\C=C1\c2ccccc2CCc2ccccc12 [Nortriptyline hydrochloride]	0.795	0.717	0.835
O=C1CCC(N2C(=O)c3ccccc3C2=O)C(=O)N1 (stereo unspecified) [Thalidomide]	3.97	0.79	1.38
CN(C)CCCN1c2ccccc2CCc2ccccc21.Cl [Imipramine hydrochloride]	0.921	0.82	0.961
CCOC(=O)C1=C(C)NC(C)=C(C(=O)OC)C1c1cccc(Cl)c1Cl (stereo unspecified) [Felodipine]	1.06	1.16	1.04
C=CC(=O)N1CCC[C@@H](n2nc(-c3ccc(Oc4ccccc4)cc3)c3c(N)ncnc32)C1 [Ibrutinib]	0.73	1.87	1.26
Cl.OC(CCN1CCCC1)(c1ccccc1)C1CCCCC1 (stereo unspecified) [Procyclidine hydrochloride]	1.48	0.919	0.656
Cl.Nc1c2c(nc3ccccc13)CCCC2.O [Tacrine hydrochloride hydrate]	0.719	0.819	1.22
NC(=O)N1c2ccccc2CC(=O)c2ccccc21 [Oxcarbazepine]	0.572	0.951	1.05
CS(=O)(=O)c1ccc(C(=O)Nc2ccc(Cl)c(-c3ccccn3)c2)c(Cl)c1 [Vismodegib]	0.63	2.45	0.888
CC(=O)Nc1nnc(S(N)(=O)=O)s1 [Acetazolamide]	1.6	1.7	2.04
CC/C(=C(\c1ccccc1)c1ccc(OCCN(C)C)cc1)c1ccccc1 [Tamoxifen]	0.646	0.468	0.103
COC(=O)N[C@H](C(=O)N[C@@H](Cc1ccccc1)[C@@H](O)CN(Cc1ccc(-c2ccccn2)cc1)NC(=O)[C@@H](NC(=O)OC)C(C)(C)C)C(C)(C)C.O=S(=O)(O)O [Atazanavir sulfate]	1.05	0.573	6.56
Cc1cn(-c2cc(NC(=O)c3ccc(C)c(Nc4nccc(-c5cccnc5)n4)c3)cc(C(F)(F)F)c2)cn1 [Nilotinib]	2.55	1.4	3.9
CCc1cc(C(N)=S)ccn1 [Ethinamide]	2.05	0.707	1.99
CCCC(CCC)C(=O)[O-].[Na+] [Valproic acid sodium salt]	1.11	1.23	2.43
CCN(CC)C(=O)[C@@]1(c2ccccc2)C[C@H]1CN.Cl [Milnacipran ((1S-cis) hydrochloride)]	0.856	2.09	0.808
NS(=O)(=O)c1cc2c(cc1Cl)N=CNS2(=O)=O [Chlorothiazide]	0.96	1.63	1.33

Compound	bioluminescence [1]	bioluminescence [2]	bioluminescence [3]
CC(=O)c1c(C)c2cnc(Nc3ccc(N4CCNCC4)cn3)nc2n(C2CCCC2)c1=O.O=S(=O)(O)CCO [Palbociclib Isethionate]	3.4	2.84	1.14
C#Cc1cccc(Nc2ncnc3cc(OCCOC)c(OCCOC)cc23)c1 [Erlotinib]	0.504	4.27	1.82
OC[C@H]1O[C@@H](n2cnc3c2NC=NC[C@H]3O)C[C@@H]1O [Pentostatin]	0.674	0.797	1.59
COC(c1ccccc1)(c1ccccc1)[C@H](Oc1nc(C)cc(C)n1)C(=O)O [Ambrisentan]	0.999	1.39	1.08
NC(=O)OCC(COC(N)=O)c1ccccc1 [Felbamate]	0.699	3.87	0.547
O=C1[N-]C(=O)C(c2ccccc2)(c2ccccc2)N1.[Na+] [Phenytoin sodium]	0.855	1.45	0.866
COc1cc(Nc2c(C#N)cnc3cc(OCCCN4CCN(C)CC4)c(OC)cc23)c(Cl)cc1Cl [Bosutinib]	1.24	0.731	0.669
Cl.Cc1ccsc1\C(=C\CCN1CCC[C@H](C1)C(O)=O)c1sccc1C [Tiagabine hydrochloride]	1.04	2.4	0.83
CNCCCC1c2ccccc2C=Cc2ccccc21.Cl [Protriptyline hydrochloride]	0.749	0.571	1.14
O=c1cc(O)c(Cl)c[nH]1 [Gimeracil]	0.79	0.774	1.25
CNS(=O)(=O)CCc1ccc2[nH]cc(C3CCN(C)CC3)c2c1.Cl [Naratriptan hydrochloride]	0.774	0.859	1.2
CNCCCN1c2ccccc2CCc2ccccc21.Cl [Desipramine hydrochloride]	0.858	0.744	1.22
Nc1nc(=O)n([C@@H]2CS[C@H](CO)O2)cc1F [Emtricitabine]	0.905	0.872	0.495
CCN(CC)CC(=O)Nc1c(C)cccc1C.Cl [Lidocaine hydrochloride]	1.49	1.11	1.08
Cc1cc(C)nc(NS(=O)(=O)c2ccc(N)cc2)n1 [Sulfamethazine]	0.814	0.645	1.03
CCN(CC)C(=O)[C@]1(c2ccccc2)C[C@@H]1CN.Cl [Milnacipran hydrochloride]	1.54	1.02	2.39
C[C@@H](c1ncncc1F)[C@](O)(Cn1cncn1)c1ccc(F)cc1F [Voriconazole]	0.515	0.587	1.46
O=c1[nH]cnc2c1ncn2[C@H]1CC[C@@H](CO)O1 [Didanosine]	0.958	4.18	0.81
S=c1nc[nH]c2nc[nH]c12 [Mercaptopurine]	4.23	1.6	0.946
CN(C/C=C/c1ccccc1)Cc1cccc2ccccc12.Cl [Naftifine hydrochloride]	0.607	1.3	0.535
NC(=O)c1ncn([C@@H]2O[C@H](CO)[C@@H](O)[C@H]2O)n1 [Ribavirin]	0.826	1.89	0.822
CC(=O)NCCCS(=O)(=O)[O-].CC(=O)NCCCS(=O)(=O)[O-].[Ca+2] [Acamprosate calcium]		0.374	1.11
CCCCCCCCCC(=O)OCCN1CCN(CCCN2c3ccccc3Sc3ccc(C(F)(F)F)cc32)CC1 [Fluphenazine decanoate]		2.63	0.964
Cc1ccc(Nc2nccc(N(C)c3ccc4c(C)n(C)nc4c3)n2)cc1S(N)(=O)=O [Pazopanib]		0.395	0.583
CC(C)CN(C[C@@H](O)[C@H](Cc1ccccc1)NC(=O)O[C@H]1CCOC1)S(=O)(=O)c1ccc(N)cc1 [Amprenavir]		0.498	0.695
CCC1(C)CC(=O)NC1=O (stereo unspecified) [Ethosuximide]		0.668	0.778
CC(=O)OCC(=O)[C@@]1(O)[C@H](C)C[C@H]2[C@@H]3CCC4=CC(=O)C=C[C@]4(C)[C@@]3(F)[C@@H](O)C[C@@]21C [Dexamethason acetate]		0.467	1.53
